Experimental findings from PubChem BioAssay (NCI) are described below.

Each structure is given as a SMILES string. The panel holds about 83,000 compounds, 20% with a hit somewhere; the sample as a whole holds those more often.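 Testing used 96-well plates and a 48-hour single-concentration exposure. Example: -40 means 40% of the starting cells died.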 Values without a mark were called inactive. The source made the active and inactive calls. The calls were made as follows: active = growth percent below 10; inactive = the rest.

This assay has as its system HL-60(TB) leukemia. The assay can be described thus: NCI-60 one-dose screen, 48 h (100 = growth as untreated, 0 = no growth, -100 = all killed). Particulars: 10 µM unless noted.
Take `O=C1c2ccccc2C(=O)c2c1oc1oc3c(c(=O)c21)c(=O)n(-c1ccccc1)c1ccccc31`: the growth was 7.05% (active).
For the compound `O=C(C=P(c1ccccc1)(c1ccccc1)c1ccccc1)CCl`, the growth was -39.8% (active).
On to `O=C(Nc1cc(-c2ccccc2)[nH]n1)c1ccc(Cl)cc1`, for which the growth was 42.1%.
With `O=C(CCc1nnc2sc(Cc3ccccc3Cl)nn12)c1nc2ccccc2[nH]1`, the growth is 104%.
For `Oc1cccnc1CN1CCCC1`, the growth was 100%.
For `COc1cc(F)c(-c2nc3c(C)cccc3n2Cc2c(F)cccc2F)c(F)c1`, the growth is 78.8%.
`CN1CCN(Cc2ccc(NC(=O)c3cncc(C#Cc4ncc5cnccn45)c3)cc2C(F)(F)F)CC1`: the growth was 24.8%.
In the case of `CCOC(=O)c1ccc2c(c1)[n+](=O)c(C(=O)C1CCCS1)c(C(F)(F)F)n2[O-]` (stereo unspecified), the growth is -69% (active).
For the compound `O=C(C[n+]1ccccc1Cl)c1ccc2c(c1)CCCC2`, the growth was 79.2%.
In the case of `c1ccc2c(N=NSc3ncnc4nc[nH]c34)c3ccccc3nc2c1` it was -5.76% (active); in that of `Oc1ccc2cc(Br)ccc2c1-c1c(O)ccc2cc(Br)ccc12`, 81.2%; in that of `C#CCn1c(C)cc(C)c(C#N)c1=O`, 101%.
For `COc1ccc(Cn2cc3c(c2-c2cc(OC)c(OC)c(OC)c2)CCc2cnoc2-3)cc1` the value was 0.149% (active).
In the case of `CCn1cc(-c2[nH]c(=S)ncc2-c2ccc(Cl)cc2)c(-c2ccc(Br)cc2)n1` it was 117%; in that of `CCOc1cc(F)c([N+](=O)[O-])cc1[N+](=O)[O-]`, -12.6% (active).
With `CCN(CC)c1nc(SCC(=O)Nc2nc3ccc(C)cc3s2)nc(-c2ccccc2)c1C#N`, the growth is 96.5%.
